# According to PubChem BioAssay AID1362 (SRMLSC, 2008):
# Out of some 190,000 compounds screened, about 4,000 (2.1%) were called active. No stated cut-off is given here; in the data, active means inhibition above about 58%; inactive means the rest, inconclusive results apart; tested in S. cerevisiae. The sample as a whole holds a higher share of actives than the screen did.
# Assay: growth inhibition of WT strain, primary screen, mitochondrial fusion inhibitor project, WT and mutant strains, chemical genetic (AID 1362)
# Conditions: mitochondrial fusion phenotypic screen, at 10 µM
# [1] = WT strain, growth inhibition, stronger effect = higher value
Structure (SMILES),inhibition [1],inhibition (mutant strain inhibition)
O=C(CCCN1C(=O)/C(=C/c2ccco2)SC1=S)Nc1ccccc1,1.95% (inactive),-17.3%
NS(=O)(=O)c1cccc(NC(=O)CSc2nc3ccccc3n2-c2ccccc2)c1,-7.39% (inactive),1%
Cc1ccccc1NC(=S)N(CCCN1CCOCC1)Cc1cccs1,20.9% (inactive),-3.99%
CS(=O)(=O)n1nc(-c2ccco2)nc1N,-0.21% (inactive),-16.1%
O=S(=O)(c1ccc(-c2ccccc2)cc1)N1CCCC1,-9.92% (inactive),-14.9%
COc1ccc(Cn2nnc3c(=O)[nH]c(C4CCN(C(=O)c5ccccc5Cl)CC4)nc32)cc1,94.1% (active),34.6%
NC(=O)COC(=O)c1cc(S(=O)(=O)N2CCN(c3ccccc3)CC2)ccc1Cl,-11% (inactive),6.11%
CC(Nc1nc(N2CCOCC2)nc2ccccc12)c1ccccc1 (stereo not given),7.41% (inactive),-4.07%
CN(C)CCOc1ccc(Cl)cc1C(C)(C)C,27.8% (inactive),4.52%
Cc1ccc(Cl)cc1NC(=O)C1CCN(S(C)(=O)=O)CC1,-9.34% (inactive),-12.3%
Cc1noc(COc2ccccc2OCc2onc(C)c2Cl)c1Cl,64% (active),31.8%
O=C(Nc1ccc2ccccc2c1)/C(=C/c1cccc(Br)c1)NC(=O)c1ccco1,17.2% (inactive),10.9%
COC(=O)Cc1ccc(Oc2ncc(C(F)(F)F)cc2Cl)cc1,13.6% (inactive),17.5%
Cc1ccc(NC(=O)NNC(=O)c2sccc2-n2cccc2)cc1,-13.1% (inactive),-0.19%
CSc1cccc(NC(=S)N(Cc2ccccc2)Cc2ccccn2)c1,65.9% (active),28.6%
Cc1ccc(-c2csc(NC(=O)c3cccs3)n2)cc1,22.4% (inactive),16.9%
COc1cccc(-c2nc3cc(C)ccc3o2)c1,26.9% (inactive),17.7%
O=C(C1CC1)N1CCN=C1SCc1ccc(Cl)cc1,22.2% (inactive),20.3%
Cc1nc(N2CCOCC2)c2c(C)c(C(=O)Nc3ccc(C(F)(F)F)cc3)sc2n1,47.4% (inactive),-8.5%
Cc1cccc(-n2nc3c(c2NC(=O)c2ccc(Br)o2)CSC3)c1C,8.72% (inactive),6.28%
Cc1ccc(NC(=O)CC2S/C(=N/N=C3\CCCc4ccccc43)NC2=O)cc1 (stereo not given),83.8% (active),33.5%
COCC(C)NCc1cc(Br)ccc1OC (stereo not given),7.52% (inactive),7.1%
COc1ccc(OC)c(C(=O)c2coc3ccc(O)c(CN4CCOCC4)c23)c1,7.31% (inactive),-1.21%

Structure (SMILES),inhibition [1],inhibition (mutant strain inhibition)
Cc1cc(=O)oc(C)c1C(=O)NCc1ccc(F)cc1,-0.25% (inactive),16.4%
CCCSc1nc(NCc2ccco2)c2c3c(sc2n1)COC(C)(CC)C3 (stereo not given),58.6% (active),41.2%
CCN1CCN(C(C(=O)NC2CCCC2)c2cc3c(cc2[N+](=O)[O-])OCO3)CC1 (stereo not given),2.26% (inactive),-2.37%
COc1cc(C(=O)NCc2ccc(-n3cccc3)cc2)cc(OC)c1OC,4.37% (inactive),-13.6%
CCn1cc(C(=O)NCCCN2CCCCCC2)c(=O)c2cc(S(=O)(=O)N3CCc4ccccc4C3)ccc21,4.36% (inactive),-2.13%
CCCOc1ccc(N/C=C/C(=O)C(C)(C)C)cc1,-11.3% (inactive),-8.28%
S=c1nc(C23CC4CC(CC(C4)C2)C3)nc2sccn12,23.5% (inactive),16.9%
CCn1nc(C)cc1C(=O)N1CCCC(C(=O)c2cccc(OC)c2)C1 (stereo not given),-20.3% (inactive),1.68%
CSc1cccc(NC(=S)N(C(C)C)C(C)c2ccccn2)c1 (stereo not given),31.2% (inactive),20.5%
CC(C)C(=O)Nc1oc(-c2ccccc2)cc1C#N,8.16% (inactive),-3.13%
Cc1cc(C(=O)CCl)c(C)n1CC1COc2ccccc2O1 (stereo not given),7.72% (inactive),25.4%
CN(c1cccc(NC(=O)Nc2ccc(Cl)cc2)c1)S(C)(=O)=O,96.2% (active),-6.73%
CC(C)c1ccc(N2CCN(C(=O)c3ccccc3NC(=O)/C=C(\C(=O)O)c3ccccc3)CC2)cc1,71% (active),37.8%
COc1cccc2cc(S(=O)(=O)c3ccc(C)cc3)/c(=N/NS(=O)(=O)c3ccc(C)cc3)oc12,-19.1% (inactive),0.47%
CCC(C)(C)NC(=O)CN(C(=O)C(=O)Nc1ccc2c(c1)OCCO2)C(C)(C)CC,-7.46% (inactive),6.56%
O=C1c2ccccc2NC(c2ccccc2O)N1NS(=O)(=O)c1ccccc1 (stereo not given),-6.26% (inactive),-11.6%
Cc1ccc(NC(=O)c2csc3c2CCCC3)cc1,11.5% (inactive),21.5%
CC(C)(C)c1ccc(OC2=CS(=O)(=O)c3ccccc32)cc1,59% (active),35.3%
Cc1nnnn1/C(=C\c1ccccc1)C(=O)OCC(=O)N1CC2(C)CC1CC(C)(C)C2 (stereo not given),60.3% (active),11.4%
COc1cccc(NC(=S)NCc2ccccn2)c1,-0.62% (inactive),6.49%
COc1cc(CNc2ncn[nH]2)ccc1OCc1ccccc1C,-10% (inactive),6.17%
CCN(CCCNC(=O)CSc1cc(=O)n(C)c2cc(Cl)ccc12)Cc1ccccc1,-10.6% (inactive),-11.8%
CSCc1cc(N(C)C)nc(SCc2ccc(Cl)cc2Cl)n1,59.7% (active),52.5%

Structure (SMILES),inhibition [1],inhibition (mutant strain inhibition)
CCOC(=O)c1cnc(-c2ccccc2)nc1Oc1ccc(C)cc1,21.7% (inactive),-24.7%
OC(COc1ccccc1)Cn1cc(Br)cn1 (stereo not given),5.35% (inactive),-3.45%
CC(C)(C)Oc1ncc(Br)c(OC(C)(C)C)n1,18.5% (inactive),15.1%
COc1cc(C)c(Cl)cc1S(=O)(=O)n1ccnc1,3.86% (inactive),-5.05%
Cc1c(CN2CCC(CO)(CCOc3ccccc3)CC2)[nH]c2ccc(Cl)cc12,94.7% (active),93.1%
Cc1ccc(CNC(=O)CN2CCN(Cc3ccc(Cl)cc3)C2=O)cc1,4.82% (inactive),-0.06%
CC12CCC(C(=O)N(c3cccc(Cl)c3)C1=O)C2(C)C (stereo not given),15.3% (inactive),1.52%
OC(COc1ccc2ccccc2c1)Cn1cncn1 (stereo not given),4.91% (inactive),-2.41%
COc1ccc(CC2(CO)CCN(Cc3cnn(C)c3)CC2)cc1,12.1% (inactive),-0.62%
Cc1cccc(C)c1NC(=O)C1(N(C(=O)c2ccccn2)c2ccc(O)cc2)CCCCC1,0.64% (inactive),-13.5%
COc1ccccc1NC(=S)N1CCN(C(c2ccccc2)c2ccccc2)CC1,58.8% (active),38.3%
COc1cccc(CNc2nc3nc4c(c(=O)n3[nH]2)CCC4)c1,-0.87% (inactive),-10.6%
COc1ccc(NC(C)=O)cc1NC(=O)CN1CCN(C2c3ccccc3-c3ccccc32)CC1,60.1% (active),41.5%
COc1ccc2[nH]c(C)c(CCN(Cc3cccs3)C(=S)Nc3ccccc3OC)c2c1,10.9% (inactive),3.89%
CCCCNC(=O)N1CCN(S(C)(=O)=O)CC1,3.54% (inactive),2.85%
O=c1cnnc(Nc2ccccc2F)[nH]1,-19.8% (inactive),-21.4%
Cc1ccc(C)c(-n2ccnc2SCC(N)=O)c1,5.62% (inactive),13.6%
O=C(O)c1ccc(N/N=C/c2cn(-c3ccccc3)nc2-c2cccs2)cc1,25% (inactive),5.64%
CN(CCc1cn[nH]c1)C(=O)CC1C(=O)NCCN1Cc1cccc(Oc2ccccc2)c1 (stereo not given),0.86% (inactive),0.64%
CC(C)CC(CO)N1CCN(C(=O)c2ccc(Cl)cc2Cl)CCC1=O (stereo not given),-10.3% (inactive),1.82%
O=C(c1ccc(C(F)(F)F)cc1)C1CCCN(C(=O)c2csnn2)C1 (stereo not given),7.52% (inactive),10.7%
CC(C)C(c1nnnn1C(C)(C)C)N1CCN(Cc2cccnc2)CC1 (stereo not given),-10.2% (inactive),0.92%
COc1cccc(/C=C/C(=O)Nc2ccc3c(c2)OCCO3)c1,19.1% (inactive),5.63%

Structure (SMILES),inhibition [1],inhibition (mutant strain inhibition)
[O-][n+]1c2c(nn1-c1ccc(Cl)c(Cl)c1)-c1nonc1CC2,38% (inactive),6.81%
O=C(O)CCC(=O)N(Cc1ccco1)c1nc(-c2ccccc2)cs1,-21.3% (inactive),4.1%
O=C(Nc1ccccc1)Nc1nc2ccccc2s1,-5.57% (inactive),-20.5%
COc1cccc(-c2cnc(OC(C)(C)C)nc2OC(C)(C)C)c1,84.1% (active),27.8%
O=C(OCC(=O)N1CCOCC1)c1ccc(N2CCOCC2)c([N+](=O)[O-])c1,-7.83% (inactive),-1.16%
O=C(Nc1ccc2cn[nH]c2c1)c1ccc(S(=O)(=O)N2CCOCC2)cc1,2.7% (inactive),11.1%
Cc1ccccc1CN1C[C@@H]2C[C@@H](c3ccc4nsnc4c3)N3CCC[C@@]23C1=O,7.94% (inactive),5.04%
COc1cccc(NC(=S)N(Cc2ccc(C)cc2)Cc2ccccn2)c1,4.22% (inactive),20.6%
COc1ccc(Cl)cc1N(CC(=O)N1CCCCC1)S(C)(=O)=O,11.8% (inactive),0.08%
COc1cc(NC(=O)c2ccccc2NS(=O)(=O)c2ccc(Cl)s2)cc(OC)c1,67.2% (active),46.5%
CC(=O)c1ccc(Oc2cc(C)nc(-n3nc(C)cc3C)n2)cc1,-3.85% (inactive),8.66%
O=C(O)c1cccc(NC(=S)N/N=C/c2c[nH]c3ccccc23)c1,-10.2% (inactive),4.36%
CCn1c(SCC(=O)Nc2nc3ccc(OC)cc3s2)nnc1-c1ccoc1C,42% (inactive),9.68%
COCCNc1nc2nonc2nc1N1CCCC1c1nccs1 (stereo not given),17.4% (inactive),12.6%
COc1c(F)c(F)c(C(=O)O)c(Nc2ccccc2C)c1F,74.2% (active),15.4%
FC(F)(F)c1cc(-c2ccco2)nc(N2CCOCC2)n1,7.84% (inactive),9.26%
COn1c(-c2ccc(Cl)cc2Cl)nc2ncccc21,6.69% (inactive),2.12%
COc1ccc(Cn2c(-c3ccc(Cl)cc3)c[n+]3ccccc23)cc1,65.1% (active),49.9%
Oc1c(CN2CCN(c3ccc(F)cc3)CC2)cc(Cl)c2cccnc12,-1.47% (inactive),-25%
CCN(CC)CCNc1nc(-c2ccc(OC(F)F)cc2)c(C)s1,14.9% (inactive),-3.63%
CCn1c(SCC(=O)Nc2cc(C)ccc2C)nnc1-c1cnccn1,62.3% (active),14.8%
